Molecules are shown by their SMILES.

This note sets out measurements from ChEMBL document CHEMBL2218924, “A broad activity screen in support of a chemogenomic map for kinase signalling research and drug discovery” (Biochem J, 2013).

For experiment [1], the target named is T1, Serine/threonine-protein kinase TBK1 (Homo sapiens) (UniProt Q9UHD2).
T1 sequence (whole entry): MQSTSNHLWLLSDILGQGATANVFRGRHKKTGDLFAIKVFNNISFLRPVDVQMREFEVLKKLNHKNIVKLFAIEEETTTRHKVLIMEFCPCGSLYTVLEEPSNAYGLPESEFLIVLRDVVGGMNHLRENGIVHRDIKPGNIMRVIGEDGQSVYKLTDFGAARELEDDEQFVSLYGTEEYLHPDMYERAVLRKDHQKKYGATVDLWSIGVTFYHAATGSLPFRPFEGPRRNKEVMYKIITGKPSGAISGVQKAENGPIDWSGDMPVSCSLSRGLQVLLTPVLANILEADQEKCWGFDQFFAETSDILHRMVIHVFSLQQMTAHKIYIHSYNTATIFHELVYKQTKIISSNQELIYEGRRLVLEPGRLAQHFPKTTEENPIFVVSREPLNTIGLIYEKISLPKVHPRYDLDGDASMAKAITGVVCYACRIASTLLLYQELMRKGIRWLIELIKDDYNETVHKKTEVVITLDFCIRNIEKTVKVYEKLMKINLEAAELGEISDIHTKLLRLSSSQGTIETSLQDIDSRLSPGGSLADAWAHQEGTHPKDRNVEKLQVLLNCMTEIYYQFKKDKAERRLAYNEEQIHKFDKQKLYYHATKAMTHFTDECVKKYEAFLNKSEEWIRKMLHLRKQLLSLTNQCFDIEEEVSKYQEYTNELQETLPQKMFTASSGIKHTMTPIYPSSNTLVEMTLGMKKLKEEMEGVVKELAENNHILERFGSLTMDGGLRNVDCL
The settings on record: at 10 µM.

Experiment [2] addresses T2, TGF-beta receptor type-1 (Homo sapiens) (UniProt P36897).
T2 sequence (whole entry): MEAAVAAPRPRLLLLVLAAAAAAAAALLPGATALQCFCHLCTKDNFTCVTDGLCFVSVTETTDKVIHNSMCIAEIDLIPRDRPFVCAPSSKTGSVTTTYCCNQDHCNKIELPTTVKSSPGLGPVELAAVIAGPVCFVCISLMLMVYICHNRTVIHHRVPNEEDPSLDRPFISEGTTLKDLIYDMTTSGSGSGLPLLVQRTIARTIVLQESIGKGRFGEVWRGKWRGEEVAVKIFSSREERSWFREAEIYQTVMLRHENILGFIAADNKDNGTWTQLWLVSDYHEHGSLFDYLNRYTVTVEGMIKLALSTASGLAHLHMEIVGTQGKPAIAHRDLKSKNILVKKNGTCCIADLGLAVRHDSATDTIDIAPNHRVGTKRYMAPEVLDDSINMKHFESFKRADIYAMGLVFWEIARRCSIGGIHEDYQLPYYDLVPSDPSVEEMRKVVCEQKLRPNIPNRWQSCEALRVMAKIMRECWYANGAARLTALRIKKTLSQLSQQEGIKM
The settings on record: at 1 µM.

For experiment [3], the target named is T2, TGF-beta receptor type-1 (Homo sapiens). To be noted: at 10 µM.
The target of experiment [4] is Insulin-like growth factor 1 receptor (Homo sapiens) (UniProt P08069). To be noted: at 1 µM.
Chain of Insulin-like growth factor 1 receptor (Homo sapiens) (P08069 31-736 limits assumed): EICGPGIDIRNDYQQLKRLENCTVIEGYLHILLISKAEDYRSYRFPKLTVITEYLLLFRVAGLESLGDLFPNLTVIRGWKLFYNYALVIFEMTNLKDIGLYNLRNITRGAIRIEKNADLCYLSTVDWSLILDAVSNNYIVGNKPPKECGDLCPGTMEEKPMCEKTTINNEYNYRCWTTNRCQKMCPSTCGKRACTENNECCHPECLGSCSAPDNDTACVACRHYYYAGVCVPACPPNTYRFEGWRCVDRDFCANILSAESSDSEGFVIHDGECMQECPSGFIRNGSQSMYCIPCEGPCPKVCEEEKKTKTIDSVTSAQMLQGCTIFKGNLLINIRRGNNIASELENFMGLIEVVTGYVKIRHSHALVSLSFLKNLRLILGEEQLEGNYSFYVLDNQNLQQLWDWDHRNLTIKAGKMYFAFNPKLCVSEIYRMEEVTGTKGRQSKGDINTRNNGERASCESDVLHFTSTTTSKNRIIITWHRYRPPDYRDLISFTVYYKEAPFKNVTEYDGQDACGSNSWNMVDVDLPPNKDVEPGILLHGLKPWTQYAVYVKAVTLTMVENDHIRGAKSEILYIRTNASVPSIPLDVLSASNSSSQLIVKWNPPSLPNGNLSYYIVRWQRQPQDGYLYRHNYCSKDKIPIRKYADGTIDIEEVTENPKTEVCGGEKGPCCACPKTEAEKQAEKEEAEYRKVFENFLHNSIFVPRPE
Chain of Insulin-like growth factor 1 receptor (Homo sapiens) (P08069 741-1367 limits assumed): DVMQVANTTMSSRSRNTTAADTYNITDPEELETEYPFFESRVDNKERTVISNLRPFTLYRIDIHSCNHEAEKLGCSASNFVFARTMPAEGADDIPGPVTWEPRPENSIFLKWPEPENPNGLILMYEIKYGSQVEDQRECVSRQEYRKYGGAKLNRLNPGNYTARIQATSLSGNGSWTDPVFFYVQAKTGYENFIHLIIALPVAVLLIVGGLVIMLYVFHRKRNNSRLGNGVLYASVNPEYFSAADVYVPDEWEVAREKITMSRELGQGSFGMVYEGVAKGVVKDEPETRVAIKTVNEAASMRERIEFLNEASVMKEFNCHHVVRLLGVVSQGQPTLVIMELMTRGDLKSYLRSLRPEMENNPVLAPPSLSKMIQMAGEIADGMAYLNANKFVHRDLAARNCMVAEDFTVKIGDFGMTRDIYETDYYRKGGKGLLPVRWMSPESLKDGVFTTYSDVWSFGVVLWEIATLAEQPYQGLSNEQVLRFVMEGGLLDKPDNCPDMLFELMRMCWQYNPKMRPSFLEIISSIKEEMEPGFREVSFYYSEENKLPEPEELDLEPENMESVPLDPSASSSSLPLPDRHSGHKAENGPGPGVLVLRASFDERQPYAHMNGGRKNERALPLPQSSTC
The target is the same in experiment [5]. The settings on record: at 10 µM.
Experiment [6] concerns the target T3, Inhibitor of nuclear factor kappa-B kinase subunit alpha (Homo sapiens) (UniProt O15111).
T3 sequence (whole entry): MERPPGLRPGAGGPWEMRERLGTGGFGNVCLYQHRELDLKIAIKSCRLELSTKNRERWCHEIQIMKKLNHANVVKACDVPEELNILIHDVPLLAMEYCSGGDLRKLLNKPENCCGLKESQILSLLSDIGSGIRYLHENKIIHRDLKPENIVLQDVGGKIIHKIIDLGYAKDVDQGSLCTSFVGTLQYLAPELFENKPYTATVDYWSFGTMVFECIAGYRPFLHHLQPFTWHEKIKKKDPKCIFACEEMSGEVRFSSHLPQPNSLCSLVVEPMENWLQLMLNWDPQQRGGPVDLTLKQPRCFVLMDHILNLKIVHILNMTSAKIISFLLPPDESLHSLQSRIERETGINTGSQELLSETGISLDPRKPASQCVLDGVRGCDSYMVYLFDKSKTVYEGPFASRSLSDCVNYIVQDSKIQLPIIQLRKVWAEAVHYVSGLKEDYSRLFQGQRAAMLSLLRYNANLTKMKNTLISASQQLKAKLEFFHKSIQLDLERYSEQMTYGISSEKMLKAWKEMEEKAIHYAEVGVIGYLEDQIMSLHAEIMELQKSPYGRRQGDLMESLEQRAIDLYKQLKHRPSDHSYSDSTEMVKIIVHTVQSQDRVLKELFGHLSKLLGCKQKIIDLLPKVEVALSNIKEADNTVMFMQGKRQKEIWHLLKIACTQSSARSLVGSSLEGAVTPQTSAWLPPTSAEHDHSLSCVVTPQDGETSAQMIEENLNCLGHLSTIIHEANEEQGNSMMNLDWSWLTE
The settings on record: at 1 µM.

In experiment [7] the target is T3, Inhibitor of nuclear factor kappa-B kinase subunit alpha (Homo sapiens). The settings on record: at 10 µM.
Experiment [8] has as its target T4, Inhibitor of nuclear factor kappa-B kinase subunit beta (Homo sapiens) (UniProt O14920).
T4 sequence (whole entry): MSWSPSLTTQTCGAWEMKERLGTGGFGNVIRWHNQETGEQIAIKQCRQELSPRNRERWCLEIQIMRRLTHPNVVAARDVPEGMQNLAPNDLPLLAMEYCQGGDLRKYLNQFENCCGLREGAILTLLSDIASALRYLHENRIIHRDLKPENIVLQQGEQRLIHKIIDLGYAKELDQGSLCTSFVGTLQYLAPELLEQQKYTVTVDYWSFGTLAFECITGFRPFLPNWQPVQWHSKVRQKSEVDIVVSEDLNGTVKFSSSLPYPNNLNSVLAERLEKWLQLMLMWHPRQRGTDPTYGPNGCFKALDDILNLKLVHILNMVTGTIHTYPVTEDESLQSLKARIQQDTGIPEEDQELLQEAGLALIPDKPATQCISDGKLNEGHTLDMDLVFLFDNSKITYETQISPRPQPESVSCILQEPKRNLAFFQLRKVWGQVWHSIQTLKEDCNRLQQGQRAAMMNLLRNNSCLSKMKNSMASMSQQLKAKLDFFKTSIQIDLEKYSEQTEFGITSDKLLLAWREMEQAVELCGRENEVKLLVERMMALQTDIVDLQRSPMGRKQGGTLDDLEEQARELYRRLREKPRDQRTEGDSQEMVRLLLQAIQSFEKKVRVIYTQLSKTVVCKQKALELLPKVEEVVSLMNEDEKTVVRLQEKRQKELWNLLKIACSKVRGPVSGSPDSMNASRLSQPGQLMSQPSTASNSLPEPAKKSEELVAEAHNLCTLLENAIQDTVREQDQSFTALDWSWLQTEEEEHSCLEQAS
The settings on record: at 1 µM.

The target in experiment [9] is T4, Inhibitor of nuclear factor kappa-B kinase subunit beta (Homo sapiens). To be noted: at 10 µM.
Experiment [10] has as its target Insulin receptor (Homo sapiens) (UniProt P06213). The settings on record: at 1 µM.

Chain of Insulin receptor (Homo sapiens) (P06213 28-758 limits assumed): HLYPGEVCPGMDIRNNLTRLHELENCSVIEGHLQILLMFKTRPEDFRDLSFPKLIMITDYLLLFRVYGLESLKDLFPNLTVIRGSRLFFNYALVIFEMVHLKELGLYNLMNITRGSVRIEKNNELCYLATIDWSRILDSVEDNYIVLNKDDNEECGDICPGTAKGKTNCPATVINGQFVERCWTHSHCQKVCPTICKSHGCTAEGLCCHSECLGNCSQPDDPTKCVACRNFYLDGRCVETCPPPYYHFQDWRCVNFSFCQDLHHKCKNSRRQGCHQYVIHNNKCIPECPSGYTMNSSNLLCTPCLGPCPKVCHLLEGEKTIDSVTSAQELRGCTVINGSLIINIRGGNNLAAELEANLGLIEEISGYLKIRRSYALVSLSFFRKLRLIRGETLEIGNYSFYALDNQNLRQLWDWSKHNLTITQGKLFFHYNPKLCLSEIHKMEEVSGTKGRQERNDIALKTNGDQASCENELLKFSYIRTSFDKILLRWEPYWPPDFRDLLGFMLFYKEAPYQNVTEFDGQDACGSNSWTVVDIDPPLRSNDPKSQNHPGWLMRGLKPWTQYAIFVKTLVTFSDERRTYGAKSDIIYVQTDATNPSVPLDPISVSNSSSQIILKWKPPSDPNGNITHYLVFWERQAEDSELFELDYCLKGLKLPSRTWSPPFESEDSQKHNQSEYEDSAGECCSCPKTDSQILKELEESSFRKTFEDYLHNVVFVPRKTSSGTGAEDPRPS
Chain of Insulin receptor (Homo sapiens) (P06213 763-1382 limits assumed): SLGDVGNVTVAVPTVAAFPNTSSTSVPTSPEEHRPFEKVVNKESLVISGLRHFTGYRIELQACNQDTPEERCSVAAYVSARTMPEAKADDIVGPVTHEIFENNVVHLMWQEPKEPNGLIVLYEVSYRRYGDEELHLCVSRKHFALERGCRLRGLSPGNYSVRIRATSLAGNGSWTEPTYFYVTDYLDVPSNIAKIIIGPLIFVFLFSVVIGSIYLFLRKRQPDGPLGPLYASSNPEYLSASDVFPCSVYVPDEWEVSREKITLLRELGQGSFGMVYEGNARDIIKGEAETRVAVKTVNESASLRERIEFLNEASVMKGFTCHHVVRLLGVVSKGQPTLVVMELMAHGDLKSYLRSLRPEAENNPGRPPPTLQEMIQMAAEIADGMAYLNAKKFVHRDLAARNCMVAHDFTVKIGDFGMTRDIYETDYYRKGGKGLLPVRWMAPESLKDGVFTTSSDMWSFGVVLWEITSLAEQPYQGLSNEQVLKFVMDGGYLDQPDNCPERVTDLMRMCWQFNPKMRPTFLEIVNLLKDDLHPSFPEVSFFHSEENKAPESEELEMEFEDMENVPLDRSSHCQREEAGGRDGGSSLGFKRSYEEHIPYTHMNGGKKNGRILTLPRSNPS

As a reminder, the residual activity is the signal under treatment as a percentage of the control signal. `COc1cc2ncnc(Nc3ccc(Oc4ccccc4)cc3)c2cc1OC`: the residual activity in [1] was 57%; in [2], 99%; in experiment [3], 98%; in [4], 110%; in [5], 89%; in [6], 117%. In addition, the residual activity in [7] was 101%; in [8], 103%; in experiment [9], 122%; in [10], 110%.
